Reference: PubChem BioAssay (EPA / NIEHS)
Records with an inconclusive call do not appear. Active and inactive are the calls of the source. The calls were made as follows, unless noted: active = hit-call score of the fitted dose curve at least 0.9, where 1 is the maximum; inconclusive = response in the unintended direction; inactive = score below 0.9. Where a SMILES comes first, the peptide text is derived from it. Bridges are numbered along the chain shown (N, C = ends). [ ]: non-standard residue; d: D form. The star is where a group is joined. Ileψ(thiazoline)Cys = CC[C@H](C)[C@H](N)C1=N[C@H](C(=O)*)CS1; dOrn = NCCC[C@@H](N)C(=O)O

Key:
[1] = TOX21_p53_BLA_p2_viability: Viability Assessment in the Tox21 HCT-116 p53 Agonism Beta-lactamase Assay, Phase 2 (AID 2283591);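 also: compound exposure lasted 16 h at 37 °C; actives lower the ATP signal meaning cytotoxicity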
How it was run: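 HCT116 p53-bla cells, 4000/well, dosed after 5 h plating (217-fold dilution of DMSO stocks) and incubated 16 h at 37C. Viability taken as cellular ATP by CellTiter-Glo luminescence after 30 min RT; signal loss marks cytotoxicity.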

[2] = molecular target: Cellular tumor antigen p53 (Homo sapiens) (UniProt P04637); assay: TOX21_p53_BLA_p2_ratio: Tox21 HCT-116 p53 Agonism Beta-lactamase Assay, Ratio, Phase 2 (AID 2283592)
How it was run: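 Read-out is the blue/green (460/530 nm, 405 nm excitation) ratio after 2 h CCF4-AM loading, fitted as gain versus DMSO. Compounds, pinned at 217-fold dilution from DMSO stocks, stayed 16 h on HCT-116 beta-lactamase reporter cells seeded 5 h earlier.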

[3] = TOX21_p53_BLA_p3_viability: Viability Assessment in the Tox21 HCT-116 p53 Agonism Beta-lactamase Assay, Phase 3 (AID 2283593);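 also: cells exposed to compound for 16 h before reading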
How it was run: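 HCT116 cells, 4000/well, dosed 5 h after plating by pin transfer (217-fold dilution from DMSO stock) and incubated 16 h at 37C, 5% CO2. Viability read as ATP luminescence with CellTiter-Glo after 30 min at room temperature.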

[4] = molecular target: Cellular tumor antigen p53 (Homo sapiens) (UniProt P04637); assay: TOX21_p53_BLA_p3_ratio: Tox21 HCT-116 p53 Agonism Beta-lactamase Assay, Ratio, Phase 3 (AID 2283596)
How it was run: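 Cells were seeded at 4000/well, rested 5 h at 37C, then dosed with DMSO compound solutions (217-fold dilution) for 16 h. CCF4-AM substrate was loaded for 2 h at room temperature, and the 460/530 nm emission ratio was fitted for gain of signal versus DMSO.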

[5] = TOX21_p53_BLA_p4_viability: Viability Assessment in the Tox21 HCT-116 p53 Agonism Beta-lactamase Assay, Phase 4 (AID 2283597);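 also: hits lower the luminescence signal meaning cytotoxicity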
How it was run: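 Cytotoxicity as reduced cellular ATP (CellTiter-Glo luminescence, 30 min room temperature), measured in the same wells following the CCF4 FRET p53 reading. Human HCT-116 cells received compounds in DMSO (217-fold dilution) for 16 h.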

[6] = TOX21_p53_BLA_p5_viability: Viability Assessment in the Tox21 HCT-116 p53 Agonism Beta-lactamase Assay, Phase 5 (AID 2283600)
How it was run: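 Viability came from CellTiter-Glo ATP luminescence, read after 30 min at room temperature. Before this, HCT-116 p53-bla cells (4000/well) had 16 hours of compound exposure at 37C, with DMSO stocks diluted 217-fold on transfer.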

[7] = molecular target: Cellular tumor antigen p53 (Homo sapiens) (UniProt P04637); assay: TOX21_p53_BLA_p5_ratio: Tox21 HCT-116 p53 Agonism Beta-lactamase Assay, Ratio, Phase 5 (AID 2283599)
How it was run: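 HCT-116 p53-bla cells (4000/well) plated 5 h, dosed with compound (217-fold DMSO dilution) for 16 h at 37 C; CCF4-AM substrate 2 h at room temperature. Activity is the 460/530 nm emission ratio (405 nm excitation), fitted in gain-of-signal direction versus DMSO.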

[8] = molecular target: Cellular tumor antigen p53 (Homo sapiens) (UniProt P04637); assay: TOX21_p53_BLA_p4_ratio: Tox21 HCT-116 p53 Agonism Beta-lactamase Assay, Ratio, Phase 4 (AID 2283601)
How it was run: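 HCT-116 p53 beta-lactamase reporter cells (4000/well) preincubated 5 h, then compound (217-fold dilution of DMSO stock) for 16 h at 37C. CCF4-AM substrate added 2 h at room temperature; 460/530 nm emission ratio fitted upward versus DMSO.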

[9] = CCTE_Harrill_HTTr_Viability_MCF7: CCTE's 6-hour Cell Viability Assessment for the High-Throughput Transcriptomics (HTTr) Platform, in MCF-7 cells cultured in DMEM + 10% fetal bovine serum, Harrill Lab (AID 2284010; active = hit-call score of the fitted dose curve at least 0.9, where 1 is the maximum; inactive = score below 0.9)
How it was run: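 PI exclusion, high-content imaging; 8-pt dilution series, 6 h exposure; bidirectional fit vs DMSO (neg. ctrl/baseline); gain of signal = loss of membrane integrity.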

[10] = CCTE_Harrill_HTTr_Apoptosis_MCF7: CCTE's 6-hour Apoptosis Assessment for the High-Throughput Transcriptomics (HTTr) Platform, in MCF-7 cells cultured in DMEM + 10% fetal bovine serum, Harrill Lab (AID 2284011; active = hit-call score of the fitted dose curve at least 0.9, where 1 is the maximum; inactive = score below 0.9)
How it was run: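 High-content imaging of CellEvent Caspase 3/7 Green signal follows a six-hour exposure, with eight concentrations per chemical. MCF-7 cells grown in DMEM plus 10% fetal bovine serum; activity fitted in both directions against DMSO.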

Sequence of Cellular tumor antigen p53 (Homo sapiens) (P04637 whole entry, looked up): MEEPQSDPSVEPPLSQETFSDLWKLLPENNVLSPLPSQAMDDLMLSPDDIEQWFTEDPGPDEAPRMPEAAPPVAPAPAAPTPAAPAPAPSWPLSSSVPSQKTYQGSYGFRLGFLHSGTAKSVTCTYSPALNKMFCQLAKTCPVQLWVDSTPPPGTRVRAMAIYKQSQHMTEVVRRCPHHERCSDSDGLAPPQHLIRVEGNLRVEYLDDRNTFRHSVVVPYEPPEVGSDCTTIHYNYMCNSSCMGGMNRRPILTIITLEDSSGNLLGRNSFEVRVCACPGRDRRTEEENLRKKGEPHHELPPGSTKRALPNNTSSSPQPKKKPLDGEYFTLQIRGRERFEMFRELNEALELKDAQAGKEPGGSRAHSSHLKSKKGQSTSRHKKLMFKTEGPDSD

Row | SMILES | outcome [1] | outcome [2] | outcome [3] | outcome [4] | outcome [5] | outcome [6] | outcome [7] | outcome [8] | outcome [9] | outcome [10] | AC50 [5] | AC50 [4]
1 | CCCCCCCCCCCCI | inactive | inactive | inactive | inactive | inactive | inactive | – | – | – | – | – | –
2 | C#CCN(C)Cc1ccccc1 | inactive | inactive | inactive | inactive | inactive | – | inactive | inactive | inactive | inactive | – | –
3 | C[Si](NC1CCCCC1)(NC1CCCCC1)NC1CCCCC1 | inactive | inactive | inactive | inactive | – | inactive | – | inactive | – | – | 88.8 µM (active) | –
4 | CC[C@H](C)[C@H](N)C1=N[C@H](C(=O)N[C@@H](CC(C)C)C(=O)N[C@H](CCC(=O)O)C(=O)N[C@H](C(=O)N[C@H]2CCCCNC(=O)[C@H](CC(N)=O)NC(=O)[C@@H](CC(=O)O)NC(=O)[C@H](Cc3cnc[nH]3)NC(=O)[C@@H](Cc3ccccc3)NC(=O)[C@H]([C@@H](C)CC)NC(=O)[C@@H](CCCN)NC2=O)[C@@H](C)CC)CS1 ({Ileψ(thiazoline)Cys}-L[dE]IK[dOrn]I[dF]H[dD]N; lactam 4-C) | inactive | inactive | inactive | inactive | inactive | inactive | – | inactive | – | – | – | –
5 | OC(CN1CCC(Cc2ccc(F)cc2)CC1)c1ccc(Cl)cc1 (stereo not given) | inactive | inactive | inactive | inactive | inactive | inactive | – | inactive | – | – | – | –
6 | Cc1cc(C(C)(C)C)c(O)c(C)c1Cn1c(=O)n(Cc2c(C)cc(C(C)(C)C)c(O)c2C)c(=O)n(Cc2c(C)cc(C(C)(C)C)c(O)c2C)c1=O | inactive | inactive | inactive | – | inactive | inactive | – | inactive | – | – | – | 56.3 µM (active)
7 | OCC(O)CS (stereo not given) | inactive | inactive | inactive | inactive | inactive | – | inactive | inactive | – | – | – | –
